Results from PubChem BioAssay.
Inconclusive results are not listed. Active and inactive are the calls of the source.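 The calls were made as follows, unless noted: active = binding below the plate cutoff, the plate median minus 3 SD, with a reading above zero; inconclusive = below the plate cutoff but reading exactly zero; inactive = the rest.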

Legend:
[1] = rapamycin-like changes in RPL19A-GFP expression – cell-based, S. cerevisiae, multiplex flow cytometry, primary screen (AID 1862; in the data active = percent of DMSO control GFP below about 86%;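 also: lower values mimic rapamycin by blocking the RPL19A rise seen in DMSO cells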); settings: S. cerevisiae RPL19A-GFP strain, flow cytometry fluorescence, 3 h; at 10 µM; stronger effect = lower value
[2] = TOR pathway GLN3 branch reporter MEP2-GFP changes – S. cerevisiae, multiplex flow cytometry, primary screen (AID 1867;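 active = GFP response, as percent of the DMSO control, above the screen-wide mean plus 3 SD, about 139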;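 also: median GFP channel fluorescence of barcode-gated MEP2-GFP cells measured by flow cytometry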); settings: S. cerevisiae MEP2-GFP strain, 3 h, at 10 µM, stronger effect = higher value, 100% means same as DMSO wells
[3] = TOR pathway RTG branch CIT2 reporter changes – S. cerevisiae, GFP fusion, multiplex flow cytometry, primary screen (AID 1870;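 active = percent response above a set limit, the screen-wide mean plus 3 SD, cut at about 130% in these data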;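 also: barcoded CIT2-GFP strain pooled with four other GFP strains with rapamycin as positive control; median GFP fluorescence per well over plate mean of DMSO wells so 100% = DMSO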); settings: S. cerevisiae CIT2-GFP expression, 3 h, at 10 µM, stronger effect = higher value
[4] = TOR pathway LAP4-GFP level changes – S. cerevisiae, multiplex flow cytometry, primary screen (AID 1873;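 active = GFP signal, as percent of the solvent control, above the screen mean plus 3 SD, about 149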); settings: S. cerevisiae LAP4-GFP expression, 3 h, at 10 µM, stronger effect = higher value
[5] = yeast AGP1-GFP level changes, GLN3 branch – cell-based, multiplex flow cytometry, S. cerevisiae, primary screen (AID 1887;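 active = GFP signal above the screen-wide mean plus 3 SD, that is over about 124.5% of the solvent control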;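 also: AGP1-GFP fusion strain of S. cerevisiae within a five-strain barcoded multiplex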); settings: 3 h, at 10 µM, stronger effect = higher value
[6] = reduced mouse 2C T cell binding to pMHC/ICAM-1 vesicles – MLPCN validation set, flow cytometry, LFA-1/ICAM-1 modulator project, pilot screen (AID 2523;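 active = response below a set limit, under 55% cells CD8-positive and vesicle-bound, and CD8 cells' 90th-percentile brightness under 279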;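 as to vesicle binding response: mean PE anti-B7-1 fluorescence of CD8+ cells relative to row control; 100% = QL9-loaded vesicles with DMSO vehicle in the same plate row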); settings: 2C mouse CD8+ T cells, at 7 µM, stronger effect = lower value; double positive events: measured here: CD8+/vesicle+ event percentage
[7] = target: Integrin beta-1 (Homo sapiens) + Integrin alpha-4 (Homo sapiens) (UniProt P13612+P05556); assay: alpha4beta1 integrin LIBS antibody binding reduction – U937 cells, HUTS-21 mAb, flow cytometry, validation set, VLA-4 allosteric modulator project, pilot screen (AID 2674;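 active = inhibition above 50%, about 3 SD of the validation set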;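 also: antibody binding induced by the VLA-4 ligand LDV present at three times its Kd; 0% = LDV ligand with antibody and no compound and 100% = antibody without LDV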); settings: HUTS-21 LIBS mAb binding, at 6.7 µM, stronger effect = higher value, binding induced by LDV ligand
[8] = calorie-restriction mimetic ROS inhibitors, yeast – validation compound set, pilot screen (AID 2706;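 active = superoxide response below 65% of plate, a cut near 3 SD across the whole screen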;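 also: yeast exposed to compound for one week at 30 degrees C before staining; 100% = mean of all compound wells on the same plate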); settings: S. cerevisiae aging, superoxide DHE fluorescence; at 10 µM; stronger effect = lower value
[9] = target: Beta-adrenergic receptor kinase 1 (Homo sapiens) (UniProt P25098); assay: GRK2 binders displacing RNA aptamer, biochemical, validation, human GRK2, bead flow cytometry (AID 488806;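 active = aptamer binding inhibition above 30%, about 3 SD of noise from non-fluorescent compounds; inactive = inhibition at or below 30%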); settings: bead-bound GRK2, FAM-aptamer displacement, at 10 µM, stronger effect = higher value
[10] = target: Beta-2 adrenergic receptor (Homo sapiens) (UniProt P07550); assay: agonist-induced loss of surface beta2AR – cell-based, FAP fluorogen, flow cytometry, validation set, pilot screen (AID 504459;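 active = percent response above 42, roughly 3 SD of non-fluorescent test compounds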;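 also: agonist-driven loss of surface beta2AR via internalization measured by FAP dye flow cytometry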); settings: Am2.2-beta2AR cells, at 10 µM, stronger effect = higher value
[11] = target: AP-2 complex subunit beta (Homo sapiens) (UniProt P63010); assay: beta-arrestin/AP2 interaction blockers – biochemical, validation set, GST-AP2 beads, flow cytometry, pilot screen (AID 504541;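 active = inhibition above 54%, about 3 SD of non-fluorescent compounds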;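 also: AP2 carries R879A mutation and is captured from E. coli lysate; bead-bound FITC arrestin peptide fluorescence measuring arrestin peptide binding to AP2; 0% = DMSO wells and 100% = excess unlabeled arrestin peptide control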); settings: FITC arrestin peptide, at 10 µM, stronger effect = higher value, AP2 beta2 appendage fragment, R879A mutant
[12] = cytosolic pH regulators acting via V-ATPase – S. cerevisiae, pHLuorin, HTS validation (AID 504600; in the data active = response above about 15%;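 also: plate controls were DMSO for no effect and reference compound for full effect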); settings: V-ATPase proton transport, at 10 µM, stronger effect = higher value
[13] = test system: anti-desmoglein-3 scFv antibody binding to human DSG3; assay: blockers of pathogenic pemphigus antibody–desmoglein-3 binding – biochemical, validation compound set, bead-based, flow cytometry, pilot screen (AID 588368); settings: Protein G beads, DSG3-Fc, scFv-GFP binding, at 10 µM, stronger effect = lower value;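 also: signal is the median channel fluorescence of bead-bound GFP antibody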
[14] = Nile Red efflux blockade in pump-expressing yeast – validation compound set, multiplex, phenotypic, pilot screen (AID 588506;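 active = efflux inhibition above 0.42, the validation set average plus 4 SD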;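 also: Nile Red retained in cells so higher fluorescence means more efflux inhibition; 0 = negative control wells and 1 = enniatin B 25 µM full block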); settings: S. cerevisiae pump-expressing triplex, Nile Red efflux flow cytometry; at 10 µM; stronger effect = higher value; the pumps come from Candida albicans
[15] = target: ATP-binding cassette sub-family B member 6 (Homo sapiens) (UniProt Q9NP58); assay: blockers of ABCB6-driven porphyrin uptake – K562-ABCB6 cells, flow cytometry, validation set, pilot screen (AID 588550;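 active = inhibition above the screen-wide mean plus 3 SD, about 51%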;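 also: 0% = DMSO wells and 100% = benzethonium chloride 70 µM positive control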); settings: K562-ABCB6 porphyrin accumulation, 1 h, at 10 µM, stronger effect = higher value
[16] = AML differentiation inducers, ER-HoxA9 marrow cells – cell-based, GFP/MAC1 double positive, flow cytometry, validation set, primary screen (AID 588685;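 active = differentiation response of at least 50%, scaled between solvent and reference control, from cells with both markers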;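 also: compound exposure lasts four days before antibody staining and flow analysis; 0% = DMSO wells and 100% = 5 µM fulvestrant positive control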); settings: stronger effect = higher value, normalized: vehicle 0, fulvestrant 100

Sequence of Beta-adrenergic receptor kinase 1 (Homo sapiens) (P25098 whole entry, looked up): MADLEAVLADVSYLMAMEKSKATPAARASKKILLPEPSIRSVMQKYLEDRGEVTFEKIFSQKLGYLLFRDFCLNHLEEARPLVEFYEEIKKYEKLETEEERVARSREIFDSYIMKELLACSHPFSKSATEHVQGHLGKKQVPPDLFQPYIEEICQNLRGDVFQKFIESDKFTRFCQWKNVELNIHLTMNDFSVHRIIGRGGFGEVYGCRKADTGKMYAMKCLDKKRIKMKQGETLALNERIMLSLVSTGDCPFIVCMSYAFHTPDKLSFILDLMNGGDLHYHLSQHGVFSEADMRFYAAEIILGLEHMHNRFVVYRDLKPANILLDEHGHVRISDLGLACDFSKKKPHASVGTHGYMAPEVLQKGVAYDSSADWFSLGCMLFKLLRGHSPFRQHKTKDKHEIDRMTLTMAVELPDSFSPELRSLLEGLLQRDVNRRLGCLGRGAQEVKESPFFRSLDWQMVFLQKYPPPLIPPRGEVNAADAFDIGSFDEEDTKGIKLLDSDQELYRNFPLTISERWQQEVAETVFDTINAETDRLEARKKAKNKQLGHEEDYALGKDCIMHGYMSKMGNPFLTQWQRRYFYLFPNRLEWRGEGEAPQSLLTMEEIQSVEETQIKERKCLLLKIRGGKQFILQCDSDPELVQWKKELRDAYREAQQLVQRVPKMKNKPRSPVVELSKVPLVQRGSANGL
Sequence of Integrin beta-1 (Homo sapiens) + Integrin alpha-4 (Homo sapiens) (P05556 whole entry, looked up): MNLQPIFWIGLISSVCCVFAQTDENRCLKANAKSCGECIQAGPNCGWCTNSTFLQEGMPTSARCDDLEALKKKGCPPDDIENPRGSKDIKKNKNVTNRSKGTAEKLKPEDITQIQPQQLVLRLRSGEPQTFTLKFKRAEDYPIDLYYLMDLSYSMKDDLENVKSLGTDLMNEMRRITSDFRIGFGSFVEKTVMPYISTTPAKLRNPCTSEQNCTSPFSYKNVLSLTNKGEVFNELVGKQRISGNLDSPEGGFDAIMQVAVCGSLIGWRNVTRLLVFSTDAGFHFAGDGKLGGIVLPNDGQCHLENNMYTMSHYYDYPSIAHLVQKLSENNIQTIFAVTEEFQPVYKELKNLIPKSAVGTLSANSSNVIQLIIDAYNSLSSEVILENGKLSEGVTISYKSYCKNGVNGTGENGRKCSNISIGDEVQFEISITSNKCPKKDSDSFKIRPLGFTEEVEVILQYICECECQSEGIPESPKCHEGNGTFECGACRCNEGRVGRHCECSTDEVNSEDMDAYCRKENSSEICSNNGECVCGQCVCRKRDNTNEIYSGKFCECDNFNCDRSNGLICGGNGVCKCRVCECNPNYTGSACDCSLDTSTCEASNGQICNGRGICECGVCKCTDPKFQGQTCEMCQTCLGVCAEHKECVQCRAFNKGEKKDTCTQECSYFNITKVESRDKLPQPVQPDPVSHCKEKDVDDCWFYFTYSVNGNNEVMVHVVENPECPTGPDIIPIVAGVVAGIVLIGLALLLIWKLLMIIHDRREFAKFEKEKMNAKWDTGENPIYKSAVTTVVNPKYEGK
Sequence of Integrin beta-1 (Homo sapiens) + Integrin alpha-4 (Homo sapiens) (P13612 whole entry, looked up): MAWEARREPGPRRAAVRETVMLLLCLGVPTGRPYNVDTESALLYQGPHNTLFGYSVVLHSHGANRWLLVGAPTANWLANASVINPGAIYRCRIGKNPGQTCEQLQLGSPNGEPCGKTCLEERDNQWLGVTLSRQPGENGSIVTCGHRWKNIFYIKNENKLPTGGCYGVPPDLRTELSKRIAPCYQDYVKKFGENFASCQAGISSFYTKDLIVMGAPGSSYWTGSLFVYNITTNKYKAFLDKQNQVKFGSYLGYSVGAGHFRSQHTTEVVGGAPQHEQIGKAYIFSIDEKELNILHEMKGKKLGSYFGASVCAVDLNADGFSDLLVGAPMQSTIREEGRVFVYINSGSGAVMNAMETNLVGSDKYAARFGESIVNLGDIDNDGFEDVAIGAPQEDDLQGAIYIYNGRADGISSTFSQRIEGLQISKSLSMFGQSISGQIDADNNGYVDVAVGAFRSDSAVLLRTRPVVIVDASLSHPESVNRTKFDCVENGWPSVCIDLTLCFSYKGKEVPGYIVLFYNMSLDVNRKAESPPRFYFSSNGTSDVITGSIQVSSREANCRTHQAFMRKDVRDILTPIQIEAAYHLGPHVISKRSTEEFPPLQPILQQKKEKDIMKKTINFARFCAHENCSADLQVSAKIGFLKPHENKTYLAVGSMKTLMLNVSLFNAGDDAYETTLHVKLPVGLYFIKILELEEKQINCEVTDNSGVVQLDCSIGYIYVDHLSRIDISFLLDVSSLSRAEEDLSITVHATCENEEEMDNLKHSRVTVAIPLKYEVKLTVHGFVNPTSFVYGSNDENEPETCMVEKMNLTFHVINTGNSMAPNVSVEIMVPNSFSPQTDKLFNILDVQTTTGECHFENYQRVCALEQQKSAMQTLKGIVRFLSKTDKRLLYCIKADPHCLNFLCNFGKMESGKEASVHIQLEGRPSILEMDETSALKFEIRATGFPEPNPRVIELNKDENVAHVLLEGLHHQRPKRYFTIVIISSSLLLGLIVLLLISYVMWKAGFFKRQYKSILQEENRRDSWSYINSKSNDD
Sequence of AP-2 complex subunit beta (Homo sapiens) (P63010 whole entry, looked up, the tested form may be a part, one chain of several): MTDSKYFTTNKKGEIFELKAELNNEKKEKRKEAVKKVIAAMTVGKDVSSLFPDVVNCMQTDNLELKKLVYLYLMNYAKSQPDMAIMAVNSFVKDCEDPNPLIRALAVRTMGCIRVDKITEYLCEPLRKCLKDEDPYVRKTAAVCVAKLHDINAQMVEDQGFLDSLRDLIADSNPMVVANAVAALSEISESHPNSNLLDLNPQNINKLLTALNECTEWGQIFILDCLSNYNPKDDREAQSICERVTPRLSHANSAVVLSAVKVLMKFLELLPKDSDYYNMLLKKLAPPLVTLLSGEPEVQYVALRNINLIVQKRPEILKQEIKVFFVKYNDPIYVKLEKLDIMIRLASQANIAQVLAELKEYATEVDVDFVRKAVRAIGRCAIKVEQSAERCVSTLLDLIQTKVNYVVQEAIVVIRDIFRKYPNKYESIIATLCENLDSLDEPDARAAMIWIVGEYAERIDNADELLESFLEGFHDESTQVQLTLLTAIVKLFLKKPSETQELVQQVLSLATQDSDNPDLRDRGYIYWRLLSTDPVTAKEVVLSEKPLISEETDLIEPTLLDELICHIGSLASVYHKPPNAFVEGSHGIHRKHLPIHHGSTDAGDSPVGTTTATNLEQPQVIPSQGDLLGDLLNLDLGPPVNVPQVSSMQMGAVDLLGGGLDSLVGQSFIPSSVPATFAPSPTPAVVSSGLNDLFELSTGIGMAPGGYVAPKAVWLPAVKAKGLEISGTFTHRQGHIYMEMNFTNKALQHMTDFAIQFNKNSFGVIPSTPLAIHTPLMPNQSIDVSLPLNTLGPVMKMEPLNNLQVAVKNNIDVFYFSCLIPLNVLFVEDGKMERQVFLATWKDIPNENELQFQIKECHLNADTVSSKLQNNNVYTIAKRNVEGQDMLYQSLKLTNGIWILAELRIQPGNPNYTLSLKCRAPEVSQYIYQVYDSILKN
Sequence of ATP-binding cassette sub-family B member 6 (Homo sapiens) (Q9NP58 whole entry, looked up): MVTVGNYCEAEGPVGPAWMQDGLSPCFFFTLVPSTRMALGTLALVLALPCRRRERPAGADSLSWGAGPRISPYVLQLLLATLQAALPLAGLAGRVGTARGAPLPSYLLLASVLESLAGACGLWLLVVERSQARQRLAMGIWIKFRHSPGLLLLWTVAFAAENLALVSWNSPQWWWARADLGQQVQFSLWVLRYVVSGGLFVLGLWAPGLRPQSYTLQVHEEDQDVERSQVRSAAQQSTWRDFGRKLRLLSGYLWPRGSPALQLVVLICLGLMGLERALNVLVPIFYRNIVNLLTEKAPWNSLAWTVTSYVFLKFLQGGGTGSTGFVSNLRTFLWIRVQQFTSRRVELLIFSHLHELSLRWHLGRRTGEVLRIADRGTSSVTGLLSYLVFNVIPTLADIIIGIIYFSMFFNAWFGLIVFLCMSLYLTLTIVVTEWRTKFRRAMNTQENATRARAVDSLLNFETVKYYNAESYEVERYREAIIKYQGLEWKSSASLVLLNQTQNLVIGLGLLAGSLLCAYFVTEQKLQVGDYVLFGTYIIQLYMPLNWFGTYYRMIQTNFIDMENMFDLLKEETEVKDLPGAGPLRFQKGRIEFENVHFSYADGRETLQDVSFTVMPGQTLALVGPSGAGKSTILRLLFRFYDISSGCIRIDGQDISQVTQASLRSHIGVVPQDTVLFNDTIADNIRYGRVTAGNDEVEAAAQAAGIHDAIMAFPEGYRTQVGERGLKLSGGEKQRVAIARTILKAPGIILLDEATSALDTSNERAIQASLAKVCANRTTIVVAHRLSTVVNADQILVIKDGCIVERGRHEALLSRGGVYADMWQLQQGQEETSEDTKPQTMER
Sequence of Beta-2 adrenergic receptor (Homo sapiens) (P07550 whole entry, looked up): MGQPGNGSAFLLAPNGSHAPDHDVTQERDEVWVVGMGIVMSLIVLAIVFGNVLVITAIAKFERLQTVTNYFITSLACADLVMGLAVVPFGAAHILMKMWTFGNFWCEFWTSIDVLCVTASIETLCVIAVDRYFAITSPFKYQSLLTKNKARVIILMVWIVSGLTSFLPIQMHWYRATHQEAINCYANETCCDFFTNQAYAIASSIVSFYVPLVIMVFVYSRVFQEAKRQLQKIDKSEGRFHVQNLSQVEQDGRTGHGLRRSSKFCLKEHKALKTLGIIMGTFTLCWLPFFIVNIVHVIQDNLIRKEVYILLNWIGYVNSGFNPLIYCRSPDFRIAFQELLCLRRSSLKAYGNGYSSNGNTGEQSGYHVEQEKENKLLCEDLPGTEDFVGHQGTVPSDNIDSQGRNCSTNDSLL

Compound | percent of DMSO control GFP [1] | GFP response vs DMSO [2] | percent response of DMSO control [3] | GFP response vs DMSO [4] | GFP response, % of DMSO [5] | double positive events [6] [%] | vesicle binding response [6] | inhibition [7] | superoxide response (% of plate) [8] | aptamer binding inhibition [9] | response [10] | inhibition [11] | response [12] | binding (% of control) [13] | efflux inhibition (fraction of control) [14] | inhibition [15] | differentiation response [16]
COc1cc(C2C(C(C)=O)=C(O)C(=O)N2c2ccc(C)cc2)ccc1O (stereo not given) | 100% (inactive) | 104% (inactive) | 100% (inactive) | 97.3% (inactive) | 97.5% (inactive) | 57.9 | 75.1% (inactive) | -16% (inactive) | 107% (inactive) | 3% (inactive) | -1.25% (inactive) | 51.5% (inactive) | -8.34% (inactive) | 95.1% (inactive) | -0.17 (inactive) | -2% (inactive) | 17.8% (inactive)
CC1(C)CC(NC(=O)C23CCC(C)(C(=O)C2=O)C3(C)C)CC(C)(C)N1 (stereo not given) | 99% (inactive) | 112% (inactive) | 88.2% (inactive) | 116% (inactive) | 99.2% (inactive) | 65.1 | 166% (inactive) | 10.5% (inactive) | 96.1% (inactive) | 3% (inactive) | -4.74% (inactive) | -0.24% (inactive) | 6.45% (inactive) | 99.7% (inactive) | 0.19 (inactive) | 13% (inactive) | 12% (inactive)
O=C(O)CCCCCN=C1CCc2ccccc2N1 | 93% (inactive) | 132% (inactive) | 101% (inactive) | 80.9% (inactive) | 90.5% (inactive) | 63.5 | 163% (inactive) | 10.3% (inactive) | 118% (inactive) | 2% (inactive) | -6.38% (inactive) | 4% (inactive) | -0.07% (inactive) | 98.7% (inactive) | 0.3 (inactive) | 9% (inactive) | 0% (inactive)
CCCCN1C[C@H](O)[C@@H](O)[C@H](O)[C@H]1CO | 102% (inactive) | 99.6% (inactive) | 95.7% (inactive) | 103% (inactive) | 113% (inactive) | 64.9 | 203% (inactive) | 13.4% (inactive) | 104% (inactive) | 5% (inactive) | -17% (inactive) | -12.1% (inactive) | 5.64% (inactive) | 104% (inactive) | -0.04 (inactive) | 0% (inactive) | 0.92% (inactive)
COc1cc(NC(=O)COc2ccccc2)c(OC)cc1NC(C)=O | 101% (inactive) | 133% (inactive) | 114% (inactive) | 94.6% (inactive) | 101% (inactive) | 59.7 | 216% (inactive) | -14.9% (inactive) | 93% (inactive) | 1% (inactive) | -3.81% (inactive) | -5.93% (inactive) | -0.91% (inactive) | 110% (inactive) | -0.42 (inactive) | 0% (inactive) | 5.73% (inactive)
Cc1c(OCC(F)(F)F)ccnc1CS(=O)c1nc2ccccc2[nH]1 (stereo not given) | 95.1% (inactive) | 101% (inactive) | 97% (inactive) | 119% (inactive) | 118% (inactive) | 58.8 | 153% (inactive) | -64.1% (inactive) | 111% (inactive) | 1% (inactive) | 24.6% (inactive) | -4.09% (inactive) | -4.18% (inactive) | 106% (inactive) | 0.04 (inactive) | -6% (inactive) | -4% (inactive)
Cc1ccc2c(c1)C1(C(=O)N2)N2CCCC2C(C(=O)c2ccc3ccccc3c2)C12C(=O)Nc1ccccc12 (stereo not given) | 107% (inactive) | 93% (inactive) | 115% (inactive) | 89.4% (inactive) | 101% (inactive) | 60.9 | 224% (inactive) | -8.75% (inactive) | 94.8% (inactive) | 1% (inactive) | 3.54% (inactive) | -0.28% (inactive) | 2.26% (inactive) | 97.2% (inactive) | 0.24 (inactive) | -11% (inactive) | -0.73% (inactive)
C=CCOC(=O)C1=C(C)NC(=O)NC1/C=C/c1ccccc1OC (stereo not given) | 100% (inactive) | 101% (inactive) | 103% (inactive) | 103% (inactive) | 108% (inactive) | 57.9 | 97% (inactive) | -1.09% (inactive) | 115% (inactive) | 1% (inactive) | -4.89% (inactive) | -14.7% (inactive) | 6.85% (inactive) | 106% (inactive) | -0.03 (inactive) | 9% (inactive) | -1.65% (inactive)
CC(C)COCC1CC2(CC(C)(c3csc(N)n3)OC2=O)C(=O)O1 (stereo not given) | 105% (inactive) | 97.2% (inactive) | 102% (inactive) | 84.8% (inactive) | 102% (inactive) | 60.8 | 78.1% (inactive) | -9.79% (inactive) | 93% (inactive) | 5% (inactive) | -1.1% (inactive) | 0.87% (inactive) | -4.21% (inactive) | 94% (inactive) | 0.14 (inactive) | -16% (inactive) | -4.64% (inactive)
Cc1ccc(S(=O)(=O)Oc2ccccc2/C=N/N=C(N)N)cc1 | 102% (inactive) | 103% (inactive) | 104% (inactive) | 93.7% (inactive) | 103% (inactive) | 68.2 | 172% (inactive) | 12.6% (inactive) | 97.8% (inactive) | 1% (inactive) | 7.63% (inactive) | 6.93% (inactive) | -0.49% (inactive) | 103% (inactive) | 0.01 (inactive) | 7% (inactive) | -2.64% (inactive)
